# Reference: PubChem BioAssay (NCI)
# This is part of a sample that, as a whole, favours compounds with a hit. Of some 83,000 tested, about 20% had one in any assay.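 Single-dose data. Exposure time 48 hours. Values below 10 considered active.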 A number with no mark means an inactive call. Active and inactive are the calls of the source.
# Tests used:
# Experiment in all cases: NCI-60 one-dose screen, 48 h (100 = growth as untreated, 0 = no growth, -100 = all killed)
# Settings in all cases: 10 µM unless noted
# EKVX NSCLC = system: EKVX NSCLC
# SN12C renal = system: SN12C renal
# UO-31 renal = system: UO-31 renal
# TK-10 renal = system: TK-10 renal
# ACHN renal = system: ACHN renal
# CAKI-1 renal = system: CAKI-1 renal
# A498 renal = system: A498 renal
# CCRF-CEM leukemia = system: CCRF-CEM leukemia
# MOLT-4 leukemia = system: MOLT-4 leukemia
Compound,growth (EKVX NSCLC),growth (SN12C renal),growth (UO-31 renal),growth (TK-10 renal),growth (ACHN renal),growth (CAKI-1 renal),growth (A498 renal),growth (CCRF-CEM leukemia),growth (MOLT-4 leukemia)
O=C1Nc2ccccc2[C@]12CC(c1ccccc1)=NN2,50.7%,59.5%,49.5%,79.7%,54.3%,38.7%,60%,37.2%,43.2%
COc1ccc2nc(NC(=O)CSc3nnc4n3S(=O)(=O)c3ccccc3N4C)sc2c1,106%,99.5%,-72.5% (active),140%,100%,98.3%,121%,4.33% (active),71.5%
O=C(Nc1ncc(Cc2ccc(Cl)c(C(F)(F)F)c2)s1)c1ccc2nnsc2c1,39.4%,58.2%,40.9%,48.3%,43.7%,28.1%,82%,45.5%,30.9%
CN([O-])c1nc(N(C)[O-])nc(N2CCOCC2)n1.CN([O-])c1nc(N(C)[OH2+])nc(N2CCOCC2)n1.[Fe+3],14.5% [100 µM],99.9% [100 µM],72.3% [100 µM],110% [100 µM],82.8% [100 µM],85.8% [100 µM],109% [100 µM],11.7% [100 µM],30.3% [100 µM]
Cn1c(O)c(C=NCCN=Cc2c(O)n(C)c(=O)n(C)c2=O)c(=O)n(C)c1=O,102%,95.6%,84.7%,116%,101%,94.4%,127%,7.42% (active),-46.6% (active)
COc1cccc(NC(=O)Cn2cc(CN3CCN(c4ccnc5cc(Cl)ccc45)CC3)nn2)c1,76.7%,92.1%,62%,104%,85%,78%,104%,-45.1% (active),50%
CCn1cc(C(=O)N/N=C/c2cccs2)c(=O)c2cc(F)c(N3CCNC(C)C3)c(F)c21 (stereo not given),34.1%,70%,66.8%,83.9%,87.2%,46.5%,104%,67.2%,75.1%
COc1ccc(-c2ccc3cnc4sc(-c5ccc(OC)cc5)nc4c3n2)cc1,68.6%,103%,61.7%,142%,89.8%,96%,63.4%,102%,85.9%
Fc1ccc2[nH]cc(-c3nonc3-c3c[nH]c4ccc(Br)cc34)c2c1,19.3%,47.3%,17.3%,41.5%,23.3%,12.4%,24.9%,26%,16.7%
COc1cc2oc(-c3cccc(NC(=O)c4cccc(Br)c4)c3)cc(=O)c2c(OC)c1OC,61.3%,54.2%,36.8%,65.5%,44.1%,51.4%,46.6%,30.3%,41.7%
CC1(C)CCC(S(=O)(=O)c2ccc3c(c2)/C(=N\O)c2cc(S(=O)(=O)N4CCC(O)(c5cccc(C(F)(F)F)c5)CC4)ccc2-3)CC1,-33.4% (active),3.73% (active),45.6%,-35.7% (active),-13.3% (active),-37.7% (active),-51.5% (active),-58.4% (active),-69.2% (active)
CC[C@]12C=CCN3CC[C@@]4(c5cc(NC(=O)CCC(=O)OCc6cn(Cc7ccc(F)cc7)nn6)c(OC)cc5N(C)[C@H]4[C@@](O)(C(=O)OC)[C@@H]1OC(C)=O)[C@@H]32,101%,96.4%,85.8%,94%,101%,89.7%,109%,102%,104%
COCCn1cc(-c2nc(-c3cc4cccnc4n3CCOC)cs2)c2cc(OC)ccc21,26%,78.8%,61.9%,14%,68.3%,70.4%,66.8%,35.2%,58.4%
COC(=O)[C@H]1CCCN1C[C@@H](O)CN1C(=O)/C(=C\c2cc(OC)c(OC)c(OC)c2)c2ccccc21,104%,98.2%,82.1%,102%,105%,93.1%,113%,93.9%,81.6%
Nc1ncnc2c1N=C(c1ccc3c(c1)OCO3)CC(c1cccc(Nc3ccnc4cc(Cl)ccc34)c1)N2 (stereo not given),62.2%,50.7%,44%,65.7%,67.5%,53.4%,61.5%,21.5%,52.7%
O=c1oc2ccc([N+](=O)[O-])cc2cc1Br,102%,105%,88.5%,105%,117%,94.5%,99.7%,109%,98.5%
Cc1ccc(-c2nc(/C=C3/C(=O)Nc4ccccc43)c3ccccn23)cc1,80.1%,82.6%,54.3%,88.9%,16.6%,48.8%,104%,84.3%,72.2%
COc1ccc(C(=S)N2CCN(c3ccccc3Cl)CC2)cc1OC,97.4%,100%,104%,108%,97.2%,91.8%,94.6%,123%,76.4%
CC(=O)OCc1nc(C#N)c(N(C)C)o1,90.6%,97.7%,89.9%,84.1%,98%,92.7%,84.7%,88.2%,97.1%
COc1cc(N2C(=O)[C@H](O)C2c2ccc(SC)cc2)cc(OC)c1OC (stereo not given in full),36.7%,28.7%,43.5%,40.7%,31.8%,23.6%,-1.79% (active),3.99% (active),4.67% (active)
CCCCCC(=O)OCC(=O)O[C@@H]1C[C@]2(C(C)C)O[C@@]1(C)[C@@H]1CC[C@@H](C)[C@H]1[C@@H]2OC(=O)/C=C/c1ccccc1,73.8%,19.7%,-80.3% (active),134%,-24.2% (active),-4.76% (active),-88.6% (active),59.7%,72.1%
CCN(CC)CCOc1ccc(C(=C(C)c2ccc(Cl)cc2)c2ccc(OCCN(CC)CC)cc2)cc1,26.1%,-83.7% (active),-92.8% (active),-87.2% (active),-88.3% (active),-95.7% (active),7.66% (active),-62.8% (active),-64.2% (active)
C=CCc1c(O)c(C(=O)/C=C/c2ccc(Cl)cc2)c(OC)c2ccoc12,56.3%,57.2%,51.4%,57.2%,55%,19.5%,46.9%,21.4%,15.3%
Clc1ccc(Nc2nnc(COc3ccccc3)c3ccccc23)cc1,6.53% (active),17%,-12.3% (active),-17.5% (active),3.37% (active),15.4%,-17.3% (active),1.06% (active),-32.6% (active)
Cc1ccc(/C=C2\CN(C(=O)OC(C)(C)C)C/C(=C\c3ccc(C)cc3)C2=O)cc1,84.3%,60.7%,66.9%,87%,20.3%,61%,67.6%,3.02% (active),34.7%
